Data taken from PubChem BioAssay.
Several values for one entry are separate records, joined by “and”; a condition that tells them apart may be missing. Identical values can stand only once. Activity calls are given as the source filed them.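 The calls were made as follows, unless noted: active = compounds whose cell count with miR-34 switched on is under 0.7 times the count with it off; inactive = the rest.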

Key:
[1] = sensitizers of A549 cells to miR-34 induction, primary screen, imaging, A549 dox-inducible miR-34, nuclei and caspase counts (AID 1347080); conditions: A549 miR-34 inducible, Hoechst nuclei count, 48 h; also: test concentration not given here
[2] = survival rescue of mitochondrial mutant cells in low glucose, primary screen, MELAS cybrids, Rieske KO mouse fibroblasts, CellTiter-Glo (AID 1508586;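 active = mean z-score across replicates of 1.96 or higher in either the MELAS or the Rieske mutant cell line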;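 also: test concentration not given here; z relative to plate mean and SD of compound and empty wells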)
[3] = viability rescue of complex I mutant cybrids, primary screen, cell-based, galactose medium, ATP luminescence (AID 1645843;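 active = z-score of at least 1.8 in each of two replicates, scored against plate mean and spread of sample wells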;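 also: positive z means more ATP and so rescue of galactose-driven cybrid death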); conditions: complex I mutant cybrid cells, 72 h, stronger effect = higher value
[4] = stronger effect = lower value, cell number ratio, induced over uninduced
[5] = measured here: relative caspase fold change +Dox/-Dox
[6] = measured here: total cells with miR-34 induction, stronger effect = lower value
[7] = measured here: total cells without miR-34 induction
[8] = MELAS cybrid survival, CellTiter-Glo 48 h, stronger effect = higher value
[9] = Rieske KO mouse fibroblast survival, CellTiter-Glo 72 h

| Structure (SMILES) | fold change [1, 4] | fold change [1, 5] | cell count [1, 6] | cell count [1, 7] | z-score [2, 8] | z-score [2, 9] | z-score [3] |
| --- | --- | --- | --- | --- | --- | --- | --- |
| O=C(O)c1ccc(-c2ccccc2Cl)o1 | 0.867 (inactive) | 0.416 | 7840 | 9050 | -0.894 (inactive) | 0.4 | 0.53 (inactive) |
| CCCn1ncc(-c2ccnc(NC3CC(C)(C)NC(C)(C)C3)n2)c1C | 0.919 (inactive) | 0.965 | 8450 | 9200 | 0.278 (inactive) | 0.593 | 0.33 (inactive) |
| FC(F)Oc1ccc(-c2nc3c(cnn3Cc3cccs3)[nH]2)cc1 | 0.844 (inactive) | 1.61 | 6520 | 7720 | -0.426 | 2.02 | 1.1 (inactive) |
| Cc1cnc(NCCCn2cccn2)nc1-c1cnn(C)c1 | 0.862 (inactive) | 1.64 | 9190 | 10700 | -0.223 (inactive) | -0.0144 | -0.51 (inactive) |
| COc1ccc(CN2CCN(c3ncnc4sccc34)CC2=O)cc1 | 0.842 (inactive) | 1.22 | 5020 | 5960 | -0.496 (inactive) | -0.343 | 0.64 (inactive) |
| O=C(Nc1cccnc1)C1CCN(C(=O)c2ccccc2Cl)CC1 | 0.886 (inactive) | 1.9 | 8890 | 10000 | 0.0994 (inactive) | -0.159 | -0.045 (inactive) |
| COc1cc(CC2COC(=O)C2Cc2ccc(O)c(OC)c2)ccc1O (configuration not stated) | 0.888 (inactive) | 0.681 | 8440 | 9500 | -1.09 (inactive) | -0.0925 | -0.07 (inactive) |
| O=S(=O)(O)CCCSc1nc2ccccc2s1 | 0.906 (inactive) | 0.489 | 8800 | 9700 | -0.268 (inactive) | -0.142 | 0.7 (inactive) |
| CC1(C)CC(=O)c2sc(N3CCOCC3)nc2C1 | 0.909 (inactive) | 0.788 | 8160 | 8970 | 0.786 (inactive) | -0.0343 | 0.025 (inactive) |
| CN(C)C(=O)c1cc(-c2cnc(-c3ccccn3)nc2)nc2cc(F)ccc12 | 0.875 (inactive) | 1.98 | 8570 | 9790 | -0.444 (inactive) | -0.334 | -0.41 (inactive) |
| NCCCNc1ccccc1[N+](=O)[O-] | 0.945 (inactive) | 0.463 | 8170 | 8640 | -0.896 (inactive) | 0.0452 | 0.19 (inactive) |
| O=C1CN(c2ncnc3nc[nH]c23)CCN1Cc1cccc(F)c1 | 0.802 (inactive) | 2.49 | 7800 | 9720 | -0.258 (inactive) | -0.742 | -0.53 (inactive) |
| O=C(Nc1n[nH]c(-c2ccco2)n1)N1CCc2ccccc2C1 | 0.896 (inactive) | 0.879 | 7540 | 8420 | 1.17 | 3.81 | 0.1 (inactive) |
| Cc1nc(-c2ccnc(N)n2)cn1Cc1c(Cl)cccc1Cl | 0.853 (inactive) | 0.94 | 7950 | 9330 | -0.789 (inactive) | 0.727 | -0.225 (inactive) |
| O=C(NCC(c1ccccc1)c1ccccc1)Nc1nncs1 | 0.844 (inactive) | 1.57 | 7570 | 8970 | -0.117 | 3.64 | 1.59 (inactive) |
| O=C(O)c1ccc(-c2ccc(F)cc2)cc1 | 0.935 (inactive) | 1.32 | 7840 | 8390 | -0.835 (inactive) | -0.109 | 0.26 (inactive) |
| COC1C=CO[C@@]2(C)Oc3c(C)c(O)c4c(O)c(c5c(c4c3C2=O)NC2(CCN(CC(C)C)CC2)N=5)=NC(=O)C(C)=CC=CC(C)C(O)C(C)C(O)C(C)C(OC(C)=O)C1C (some centres not stated) | 0.889 (inactive) and 0.859 (inactive) | 1.03 and 1.09 | 7260 and 7580 | 8160 and 8820 | -0.0325 (inactive) | 0.718 | 1.02 (inactive) |
| CN(C)CCc1c[nH]c2ccc(CC3COC(=O)N3)cc12 (configuration not stated) | 0.908 (inactive) and 0.936 (inactive) | 1.13 and 0.401 | 9680 and 7960 | 10700 and 8510 | -0.0653 (inactive) | 0.00529 | 0.625 (inactive) |
| Nc1nc(NC(Cn2ccnc2)c2ccccc2)c2cn[nH]c2n1 (configuration not stated) | 0.958 (inactive) | 1.04 | 9810 | 10200 | -0.353 (inactive) | -0.318 | -0.495 (inactive) |
| Cc1nc(CCNC(=O)Nc2nnc(-c3cccs3)s2)sc1C | 0.877 (inactive) | 1.44 | 7610 | 8680 | -0.443 (inactive) | -0.248 | 0.645 (inactive) |
| CCN(CCc1ccccn1)C(=O)c1cc(-c2cnc(N)nc2)nc2c(C)cccc12 | 0.904 (inactive) | 1.79 | 8640 | 9560 | -0.0572 (inactive) | -0.177 | 0.51 (inactive) |
| c1ccc(NCc2cccnc2)cc1 | 0.876 (inactive) | 1.56 | 8370 | 9560 | -0.153 (inactive) | -0.0248 | 0.545 (inactive) |
| COc1ccc(CCNCC(O)COc2cccc(C)c2)cc1OC (configuration not stated) | 0.915 (inactive) | 0.555 | 8400 | 9170 | -1.33 (inactive) | 0.533 | -0.99 (inactive) |
| CCc1ccc(-c2nn(CC(=O)Nc3cnn(C)n3)c3ccccc23)cc1 | 0.895 (inactive) | 1.48 | 6460 | 7220 | -0.0449 (inactive) | -0.314 | 1.09 (inactive) |
| COc1ccc(C(=O)Nc2c(Cl)cncc2Cl)cc1OC1CCCC1 | 0.898 (inactive) | 0.397 | 7850 | 8740 | 0.807 (inactive) | 0.781 | 0.215 (inactive) |
| COc1cccc2ccc(-c3coc4ccccc4c3=O)nc12 | 0.946 (inactive) | 0.913 | 7730 | 8170 | -0.341 (inactive) | 0.246 | 2.79 (active) |
